Experimental data as given in the supplement of paper PMC10338343.
± gives the standard deviation.

test system: EfPiwi piRISC loaded with L1MC piRNA (26 nt); assay: pre-steady-state target cleavage rate (min^-1); auxiliary factor: 500 nM Ephydatia muelleri Gtsf1; guide: L1MC piRNA 5'p-UAACUAAAUACUAUGCAAGCUGUAGG; MIWI and MILI are mouse PIWI proteins and EfPiwi is from a freshwater sponge; tags in brackets are library labels; higher = faster piRNA-guided slicing of the target
Procedure: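 Cleave-'n-Seq: a library of target RNAs (target site in constant flanks) at […] was incubated with 1 nM active freshwater sponge Ephydatia fluviatilis Piwi piRISC (synthetic 5'-monophosphorylated piRNA guide) with or without 500 nM EmGtsf1 at 33 °C for 1 min to 16 h. Uncleaved targets were sequenced and the pooled three trials fitted to a burst-and-steady-state model to give the pre-steady-state cleavage rate (min^-1). Sequence is the target site only. Fits with R² ≤ 0 are excluded.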

UCCUGGAUCAGCUUGCAUAGAAUUUAGUUA and UCCUGGUACAGCUUGCAUAGUAUCUUAGUUA are within error of each other in “pre-steady-state target cleavage rate” value: 0.00327 ± 0.0015 for the first, 0.00588 ± 0.0027 for the second.

Going from UCCUGCUACAGUCUUGCAUAGUAUUUAGUUA to UCCUGGAUCAGCUUGCCUAGUAUUUAGUUA, the “pre-steady-state target cleavage rate” value rises from 0.00684 ± 0.0025 to 0.0512 ± 0.011.

UCCUGGAACAGCUUGACAUAGUAUUUAGUUA and UCCUGGUACGAGCUUGCAUAGUAUUUAGUUA are within error of each other in “pre-steady-state target cleavage rate” value: 0.013 ± 0.004 for the first, 0.00873 ± 0.0027 for the second.

UCCUGGAUGUCCUUACAUAGUAUUUAGUUA and UCCUGGUACAGCAUGCUUAGUAUUUAGUUA are within error of each other in “pre-steady-state target cleavage rate” value: 0.00492 ± 0.0036 for the first, 0.00778 ± 0.0028 for the second.

UCCUGGAUCAGCUUGCAUAGUAUUGUAGUUA and UCCUGGAUGAGCUUGCAUUGUAUUUAGAAA are within error of each other in “pre-steady-state target cleavage rate” value: 0.00652 ± 0.0027 for the first, 0.00384 ± 0.0021 for the second.

First: UCCUGCUACAGCUUGAAUAGUAUUUAGUUA
Second: UCCUGCUACAGCUUGCAUAGUGUUUAGUUA
The “pre-steady-state target cleavage rate” value of the first is higher: 0.0179 ± 0.0045 for the first, 0.0065 ± 0.0019 for the second.

Going from UCCUGGUACAGCUUGCAUAGUAUUAUGUUA to UCCUGGUAGUGCUUGCAUAGUAUUUAGUUA, the “pre-steady-state target cleavage rate” value rises from 0.00349 ± 0.0025 to 0.0152 ± 0.0047.

UCCUGGAUGUGCUUGCAUAGUACUUAGUUA and UCCUGGAUCUGCUUGCAUAGUAUUAAGUUA are within error of each other in “pre-steady-state target cleavage rate” value: 0.00522 ± 0.0031 for the first, 0.00735 ± 0.0037 for the second.

UCCUGCUACAGGUUGCAUAGUAUUUAGUAA and UCCUCCUACAGCUUGGAUAGAAUUUAGUUA are within error of each other in “pre-steady-state target cleavage rate” value: 0.00478 ± 0.0019 for the first, 0.00574 ± 0.0016 for the second.

First: UCCUGGAUCACCUUGGAUAGUAUUUAGUUA
Second: UCCUGGAUGAGCUUGCAUAGUAUCUUAGUUA
The “pre-steady-state target cleavage rate” value of the first is lower: 0.00371 ± 0.0037 for the first, 0.0147 ± 0.005 for the second.

UCCUCCUACAGCUUGCAUAGCAUUUAGUUA and UCCUCCUACAGCAUGCAUAGUAUUUACUUA are within error of each other in “pre-steady-state target cleavage rate” value: 0.00463 ± 0.0019 for the first, 0.00211 ± 0.0017 for the second.

First: UCCUGCUACAGCUUGCAUAGUAUUUAAUUA
Second: UCCUCGUACUGCUUGCAUAGUAUUUAGUUA
The “pre-steady-state target cleavage rate” value of the first is lower: 0.00612 ± 0.0025 for the first, 0.0721 ± 0.018 for the second.

Compared with UCCUGGAUGUCGAACGUUAGUAUUUAGUCA, UCCUGGUACUCCUUGCAUAGUAUUUAGUAA is higher in “pre-steady-state target cleavage rate” value: less than 0.0001 for the first, 0.00302 ± 0.002 for the second.

Compared with UCCUGCAACAGCUUGGAUAGUAUUUAGUUA, UCCUGGAUCAGCUUGCAUAGUAUUUAGUAA is lower in “pre-steady-state target cleavage rate” value: 0.0256 ± 0.0066 for the first, 0.00774 ± 0.0024 for the second.

UCCUCCUACAGCUUGCAUAGUAUAAAGUUA and UCCUGGAACAGGUUCCAUAGUAUUUAGUUA are within error of each other in “pre-steady-state target cleavage rate” value: 0.00527 ± 0.0031 for the first, 0.00255 ± 0.0024 for the second.

UCCUGGUAGAGCUUGCAUUGUAUUUAGUUA and UCCUCCUACAGCUUGCAUAGUUUUAGUUA are within error of each other in “pre-steady-state target cleavage rate” value: 0.00786 ± 0.0033 for the first, 0.00276 ± 0.0023 for the second.

Compared with UCCUCCUAGAGCUUGGAUAGUAUUUAGUUA, UCCUCGUACAGCAUGCAUAGUAUUUAGUUA is higher in “pre-steady-state target cleavage rate” value: 0.0312 ± 0.0067 for the first, 0.0515 ± 0.013 for the second.

First: UCCUGGAACAGCUUGCAAAGUAUUUAGUUA
Second: UCCUGGAUGUCGAACCAUAGUAUUUACAAA [g5:g15:cont:t1A]
The “pre-steady-state target cleavage rate” value of the first is higher: 0.0333 ± 0.0089 for the first, less than 0.0001 for the second.

Compared with UCCUGGUACAGCUUGCAAAGUAUUUAGAUA, UCCUCCUACACCUUGCAAAGUAUUUAGUUA is higher in “pre-steady-state target cleavage rate” value: 0.00431 ± 0.0026 for the first, 0.0172 ± 0.007 for the second.

Going from UCCUGCAUCAGCUUGCAUAGUAUUUACAAA to UCCUGGAUCAGUUUGCAUAGUAUUUAGUUA, the “pre-steady-state target cleavage rate” value rises from 0.00323 ± 0.0016 to 0.128 ± 0.021.
